An excerpt weighted towards active compounds, which were near 6.5% of everything screened.
HCMV antiviral = qHTS Assay for inhibitors of the human cytomegalovirus (HCMV); HFF cells, HCMV-luciferase reporter, 72 h; stronger effect = lower value; activity change, negative = inhibition, % at 57.5 µM; 410,000 tested, 4.5% active; in the data active = activity change below about -60%; inconclusive = no clear call, values can overlap the other calls; inactive = above about -39%
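After 16 h attachment at 37C, HFF cells received test compound and HCMV-luciferase (1 PFU/cell); reporter luminescence read 72 h later, data normalized against buffer-only and known inhibitor Salinomycin.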
Lassa entry inh = qHTS for Inhibitors of binding or entry into cells for Lassa Virus. Lassa virus pseudotype entry inhibition, cell reporter. Potency, µM (top dose mostly 37.9 µM), usual class: inhibitors. 300,000 tested, 1.2% active. AID 540256, 2011; calls by dose curve; tested in HEK293 cells; also: nearly all actives have a fitted effect of over 50% in size
VACV mCherry inh = qHTS for Stage-Specific Inhibitors of Vaccinia Orthopoxvirus: mCherry Reporter Primary qHTS. 310,000 tested, 0.63% active. Vaccinia virus mCherry reporter infection, fluorescence. Potency, µM (highest dose often 36.5 µM), actives largely listed as inhibitors; calls by dose curve; tested in A549 cells; also: nearly all actives have a fitted effect of over 35% in size
Marburg entry inh = qHTS for inhibitors of binding or entry into cells for Marburg Virus; Marburg virus pseudotyped entry inhibition, cell reporter; Potency, µM (series often up to 37.8 µM), actives largely listed as inhibitors; 300,000 tested, 1.8% active; AID 540276, 2011; calls by dose curve; tested in HEK293 cells
VACV Venus inh = qHTS for Stage-Specific Inhibitors of Vaccinia Orthopoxvirus: Venus Reporter Primary qHTS; Vaccinia virus Venus reporter expression, fluorescence; Potency, µM (doses to about 36.5 µM), usual class: inhibitors; 330,000 tested, 0.46% active; AID 720580, 2013; calls by dose curve; tested in A549 cells; also: nearly all actives have a fitted effect of over 30% in size
FMDV antiviral = High Throughput Screening for Foot and Mouth Disease Virus Antivirals. FMDV antiviral cell-based qHTS. Potency, µM (highest dose often 57.9 µM), usual class: inhibitors. 410,000 tested, 1.2% active. AID 1159524, 2015; calls by dose curve; tested in HEK293T cells; also: read-out not given here; nearly all actives have a fitted effect of over 45% in size
Numbers stand for hits; - = inactive; ? = inconclusive; . = no result shown; + = active, no number; ! = repeats disagree.

SMILES	HCMV antiviral	Lassa entry inh	VACV mCherry inh	Marburg entry inh	VACV Venus inh	FMDV antiviral
O=C(COC(=O)c1ccccn1)Nc1nc(-c2ccccc2)cs1	-	-	-	?	-	-
Cc1ccc(NC(=O)Cn2c(=O)n(CCCCC(=O)NCc3ccccc3Cl)c(=O)c3ccccc32)cc1C	-	-	-	-	-	-
O=c1[nH]c(Cc2ccccn2)nc2scc(-c3ccccc3Cl)c12	-83	-	-	-	-	-
CN(C)c1ccc(/C=C/c2ccnc3c(Cl)ccc(Cl)c23)cc1	.	.	?	.	-	.
CC(C)C[C@H]1COc2c(Cl)cccc2S(=O)(=O)N1	-	-	.	.	.	.
CC1(C2CCC3C4CCC5CC6(CCC5(C)C4C(=O)CC32C)OCCO6)OCCO1 (centres undefined)	-99	-	-	?	-	-
FC(F)(F)c1ccccc1CN1CCCC(N2CCN(c3ccccc3)CC2)C1 (centres undefined)	-61	.	.	.	.	-
CCOc1ccc(N(C(=O)/C=C/C(=O)Nc2cc(C)on2)C(C(=O)NC2CCCC2)c2ccccc2C)cc1 (centres undefined)	-93	.	.	.	.	?
CCOc1cccc(C(=O)c2ccc(O)c(O)c2O)c1	.	.	-	.	-	-
COc1cc(-c2nc3cc(C)ccn3c2NC2CCCCC2)ccc1-c1ccc(C(C)=O)cc1	-94	.	-	.	?	?
C=CCSc1nc2ccccc2n1C(=O)/C=C/c1cc(OC)c(OC)c(OC)c1	-111	9.2µM	.	13µM	.	8.9µM
CN(C)CCCn1c(SCC(=O)Nc2nc(-c3cccc(Br)c3)cs2)nc2ccccc2c1=O	?	?	-	11µM	-	-
CCOC(=O)CCN1C(=O)[C@@H]2[C@H]3[C@H](O)[C@H](O)CC(=NNC(=O)OCc4ccc(OC)cc4)[C@H]3CC[C@H]2C1=O	.	0.168µM	.	-	.	.
CSc1ccc(CN(C)CC(=O)NCc2ccccc2)cc1	-63	?	-	-	-	-
O=C(NCCc1ccccc1)c1cc2ccccc2oc1=O	-103.0	.	.	.	.	-
C(=N\N=C\c1ccccn1)/c1ccccn1	-	-	-	-	-	-
CCC1CN(CCC(=O)NC2CCOC(C)(C)C2)Cc2cc(OC)ccc2O1 (centres undefined)	.	.	-	.	-	-
CO/N=C/NC(=O)N1OC[C@@H]2COc3ccc4ccccc4c3[C@@H]21	-	-	.	-	-	-
Cc1cnc(C)c(N2CCN(Cc3nc(-c4ccc(C)o4)oc3C)CC2)n1	?	-	-	-	-	-
O=C(Cc1cccc2ccccc12)NCC(=O)N1CCN(CC(=O)Nc2ccc(F)cc2)CC1	-	.	-	.	-	?
CCOc1ccc(CNC(=O)C2CCCN(c3nn4cc(-c5ccc(F)cc5)nc4s3)C2)cc1 (centres undefined)	+	?	-	.	-	-
COC(=O)[C@H]1[C@H](CO)[C@H]2Cn3c(cccc3=O)[C@@H]1N2CC1CC1	-	.	.	.	.	.
CC(C)(C)c1ccc(S(=O)(=O)/C=C/C#N)cc1	.	3.7µM	-	2.5µM	-	.
CC(C)C(=O)NC(c1cccc([N+](=O)[O-])c1)c1ccc2cccnc2c1O (centres undefined)	-104.8	7.08µM	?	?	4.47µM	-
Cc1ccc(S(=O)(=O)Nc2cc(Cl)c3oc4c(c3c2)CCCC4)cc1	-	-	-	.	-	-
SMILES	HCMV antiviral	Lassa entry inh	VACV mCherry inh	Marburg entry inh	VACV Venus inh	FMDV antiviral
O=C(Nc1ccc2nc3n(c(=O)c2c1)CCCCC3)c1cc([N+](=O)[O-])ccc1F	-72.0	.	.	.	.	31.6µM
Cc1ccccc1-c1nc(CS(=O)(=O)CC(=O)Nc2c(C)cccc2C)c(C)o1	-78	-	-	-	-	-
c1ccc(C[n+]2cccc(-c3ccccc3)c2)cc1	-72.4	?	?	-	-	-
Cc1cc(-c2ccccc2)nc(N/N=C/c2ccc(O)cc2O)n1	-	-	?	?	?	-
Cc1ccc(CN2CCOc3ccc(CN4CCC(Oc5cccnc5)CC4)cc3C2)o1	.	.	-	.	-	-
FC(F)(F)c1cnc(NNC(=S)Nc2ccc(Cl)cc2)c(Cl)c1	-99	?	?	?	?	-
CC(NC(=O)Cn1ncc2c3ccccc3n(Cc3ccc(F)cc3)c2c1=O)c1ccccc1 (centres undefined)	-	-	-	?	-	-
CC(=O)N1CCN(c2ccc(NCc3ccc(Br)o3)cc2)CC1	-62	.	.	.	.	-
COc1cccc(CNCC(O)(c2ccc(Cl)cc2)c2ccc(Cl)cc2)c1	-	-	.	18µM	.	?
CCOC(=O)c1csc(NC(=O)c2ccc(S(=O)(=O)N(C)C)cc2)n1	-63	-	-	-	-	.
CN(c1ncnc(N)c1[N+](=O)[O-])C1CCS(=O)(=O)C1 (centres undefined)	-74.2	-	.	-	.	-
COc1ccc(NC(=O)N(C)C[C@@H]2OCc3cnnn3CCCC(=O)N([C@H](C)CO)C[C@H]2C)c(OC)c1	-	.	.	.	.	.
O=C1[C@@H]2[C@H]3[C@H](O)[C@H](O)CC(=NOC[C@@H](O)COCc4ccco4)[C@@H]3CC[C@H]2C(=O)N1C1CCCCC1	.	.	.	-	.	.
COC(=O)c1[nH]c2ccc(C)cc2c1NC(=O)CN1CCC(C)CC1	-	-	-	-	-	?
CCCCN1C(=O)c2[nH]nc(-c3ccccc3O)c2C1c1ccc(OCc2ccccc2)cc1 (centres undefined)	-108	?	-	?	-	-
Cc1ccccc1N(C(=O)c1snc(C(N)=O)c1N)C(C)C(=O)NC1CCCCC1 (centres undefined)	-	?	-	?	-	-
CCCNc1nc2c(c(=O)n(C)c(=O)n2C)n1CCCc1ccccc1	-	.	.	.	.	?
COc1cccc(C(=O)NC(C)c2cccc3ccccc23)c1OC (centres undefined)	?	?	-	5.6µM	-	-
COc1ccc(NC(=O)c2c(NC(=O)C(F)(F)F)sc3c2CCCCC3)cc1	-	3.2µM	-	.	-	-
Cc1cc(=O)c(C(=O)N(C)CCc2ccccn2)c2n1-c1ccccc1SC(c1ccsc1)C2 (centres undefined)	.	.	-	.	-	-
COc1ccc(NC(=O)c2c(NC(=O)c3ccncc3)sc3c2CCC(C(C)(C)C)C3)cc1 (centres undefined)	-	-	10µM	-	?	?
COc1ccc(-c2csc3ncnc(NCCN4CCOCC4)c23)cc1	-66	?	.	?	?	?
O=C(Nc1ccccc1C(F)(F)F)N1CCC(CN2CCc3ccccc3C2)CC1	-	-	-	.	-	-
Cc1onc(C(=O)Nc2cccc(C(F)(F)F)c2)c1[N+](=O)[O-]	-	.	.	.	.	-
Cc1noc(C)c1CSc1ccccc1C(=O)N1CCN(c2ccccc2)CC1	-	10µM	-	-	-	?
SMILES	HCMV antiviral	Lassa entry inh	VACV mCherry inh	Marburg entry inh	VACV Venus inh	FMDV antiviral
O=C(CN1C(=O)/C(=C/c2ccc(C(F)(F)F)cc2)Sc2ccccc21)NCCCN1CCOCC1	-	.	.	.	.	-
COCCNC(=S)N/N=C(\C)c1ccc2cc(OC)ccc2c1	-75	8.2µM	?	?	-	-
CC(C)CON=C1C[C@@H](O)[C@@H](O)[C@@H]2[C@H]3C(=O)N(C4CCCCC4)C(=O)[C@@H]3CC[C@@H]12	.	-	.	-	.	.
COc1ccc(-c2coc3c(C(=O)NCc4cccc(Cl)c4)cccc23)c(C)c1	-62.1	.	-	.	-	-
Nc1nc(SCC(=O)Nc2cccc(C(F)(F)F)c2)n[nH]1	-	-	-	-	-	-
O=C(c1ccc2c(c1)N(Cc1ccccc1)C(=O)c1ccccc1S2(=O)=O)N1CCCCCC1	-	?	-	-	-	-
COc1ccc(NC(=O)CC2C(=O)N(c3ccc(OC)cc3)C(=O)N2CCc2cccs2)cc1 (centres undefined)	-	9.2µM	-	-	-	-
CC1=CC2OC3CC4OC(=O)C=CC=CC(C(C)O)OCC(O)C5(C)OC5C(=O)OCC2(CC1O)C4(C)C31CO1 (centres undefined)	-97.6	.	.	?	.	.
CC(C)C[C@H]1CNC(=S)N1CC1CCCN1C[C@H](Cc1ccc(O)cc1)N1C[C@H](Cc2ccccc2)N(CC2CCCCCC2)C1=S (some centres undefined)	-	.	?	.	-	-
